Reference: the supplement of paper PMC9262897, “Low-cost anti-mycobacterial drug discovery using engineered E. coli” (Nature Communications, 2022)
Counter-ions that a name gives are not always drawn. ± gives the standard deviation of the averaged measurements.

Key:
Test in all cases: growth (OD600 after 10 h); higher = more growth (less inhibition)
[1] = tested on: E. coli TESEC Alr+ wild-type control; conditions: compound 0.1 mM; raw OD600 reference: median of DMSO wells 0.241, cell-free background 0.041
Protocol: (§1)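 TESEC Mtb Alr E. coli, or the Alr+ wild-type control, in 384-well plates with Prestwick library compounds at 0.1 mM and 1% DMSO, across arabinose induction levels of 1E3 to 1E7 nM. Growth is read as OD600 after 10 h at 37 °C in triplicate biological replicates.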

E. coli TESEC Mtb Alr [2] = conditions: compound 0.1 mM
Protocol: as §1

E. coli TESEC Mtb Asd = conditions: compound 0.1 mM
Protocol: (§2)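 TESEC E. coli strains in which the native enzyme is deleted and replaced by arabinose-inducible Mtb Asd, DapB, CysH or TrpD, each grown in its selective medium. Strains were screened against the Prestwick library at 0.1 mM and 1% DMSO in 384-well format at low and high arabinose induction. Growth is read as OD600 after 10 h in triplicate.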

E. coli TESEC Mtb DapB = conditions: compound 0.1 mM
Protocol: as §2

[3] = tested on: E. coli TESEC Alr+ wild-type control; conditions: compound 0.1 mM; raw OD600 reference: median of DMSO wells 0.49, cell-free background 0.052
Protocol: (§3)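 TESEC Mtb Alr E. coli (ΔaraC ΔtolC ΔentC Δalr ΔdadX, arabinose-inducible Mtb Alr) or the Alr+ wild-type control strain, grown in defined M9-fructose medium without D-alanine in 96-well plates with Prestwick library compounds at 0.1 mM and 1% DMSO. Low Alr induction is 0.1 µM arabinose and high induction is 10 mM arabinose.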

E. coli TESEC Mtb Alr [4] = conditions: compound 0.1 mM; remark: listed apart in the source
Protocol: as §3

[5] = arabinose 1000 nM, raw OD600 reference: median of DMSO wells 0.294, cell-free background 0.041
[6] = arabinose 10000 nM, raw OD600 reference: median of DMSO wells 0.264, cell-free background 0.041
[7] = arabinose 100000 nM, raw OD600 reference: median of DMSO wells 0.201, cell-free background 0.041
[8] = arabinose 1000000 nM, raw OD600 reference: median of DMSO wells 0.193, cell-free background 0.041
[9] = arabinose 10000000 nM, raw OD600 reference: median of DMSO wells 0.146, cell-free background 0.041
[10] = arabinose induction (level): High, raw OD600 reference: median of DMSO wells 0.331, cell-free background 0.041
[11] = arabinose induction (level): Low, raw OD600 reference: median of DMSO wells 0.417, cell-free background 0.041
[12] = arabinose induction (level): High, raw OD600 reference: median of DMSO wells […], cell-free background 0.041
[13] = arabinose induction (level): Low, raw OD600 reference: median of DMSO wells 0.227, cell-free background 0.041
[14] = arabinose 100 nM, raw OD600 reference: median of DMSO wells 0.413, cell-free background 0.052
[15] = arabinose 10000000 nM, raw OD600 reference: median of DMSO wells […], cell-free background 0.052

| Structure (SMILES) | growth [1] | growth (E. coli TESEC Mtb Alr [2]; [5]) | growth (E. coli TESEC Mtb Alr [2]; [6]) | growth (E. coli TESEC Mtb Alr [2]; [7]) | growth (E. coli TESEC Mtb Alr [2]; [8]) | growth (E. coli TESEC Mtb Alr [2]; [9]) | growth (E. coli TESEC Mtb Asd; [10]) | growth (E. coli TESEC Mtb Asd; [11]) | growth (E. coli TESEC Mtb DapB; [12]) | growth (E. coli TESEC Mtb DapB; [13]) | growth [3] | growth (E. coli TESEC Mtb Alr [4]; [14]) | growth (E. coli TESEC Mtb Alr [4]; [15]) |
| --- | --- | --- | --- | --- | --- | --- | --- | --- | --- | --- | --- | --- | --- |
| Nc1nc(/C(=C/CC(=O)O)C(=O)N[C@@H]2C(=O)N3C(C(=O)O)=CCS[C@H]23)cs1 [Ceftibuten] | 0.146 ± 0.0038 | 0.0633 ± 0.0031 | 0.04393 ± 0.00032 | 0.141 ± 0.012 | 0.138 ± 0.0075 | 0.177 ± 0.004 | 0.158 ± 0.0053 | 0.0769 ± 0.00091 | 0.188 ± 0.021 | 0.231 ± 0.034 | 0.252 ± 0.016 | 0.0471 ± 0.00072 | 0.273 ± 0.01 |
| C#C[C@]1(O)CC[C@H]2[C@@H]3CCC4=CC(=O)CC[C@@H]4[C@H]3CC[C@@]21CC [Norgestrel-(-)-D] | 0.225 ± 0.017 | 0.271 ± 0.0042 | 0.2581 ± 0.0012 | 0.193 ± 0.014 | 0.179 ± 0.0092 | 0.145 ± 0.007 | 0.374 ± 0.051 | 0.429 ± 0.018 | 0.191 ± 0.0085 | 0.234 ± 0.04 | 0.517 ± 0.04 | 0.413 ± 0.018 | 0.331 ± 0.039 |
| c1ccc(CNc2ncnc3nc[nH]c23)cc1 [Aminopurine, 6-benzyl] | 0.208 ± 0.0066 | 0.243 ± 0.0086 | 0.262 ± 0.006 | 0.19 ± 0.014 | 0.166 ± 0.0054 | 0.149 ± 0.013 | 0.279 ± 0.014 | 0.339 ± 0.072 | 0.169 ± 0.0055 | 0.197 ± 0.022 | 0.509 ± 0.077 | 0.416 ± 0.0048 | 0.361 ± 0.0061 |
| CCCCN(CCCC)CCCOC(=O)c1ccc(N)cc1 [Butacaine] | 0.2003 ± 0.0014 | 0.284 ± 0.019 | 0.275 ± 0.01 | 0.181 ± 0.013 | 0.189 ± 0.0068 | 0.14 ± 0.0032 | 0.275 ± 0.029 | 0.445 ± 0.06 | 0.182 ± 0.0067 | 0.208 ± 0.016 | 0.474 ± 0.038 | 0.408 ± 0.013 | 0.337 ± 0.019 |
| CC(CN(C)C)CN1c2ccccc2CCc2ccccc21 (stereo not drawn) [Trimipramine maleate salt] | 0.167 ± 0.0021 | 0.204 ± 0.012 | 0.3 ± 0.0057 | 0.184 ± 0.013 | 0.15 ± 0.0042 | 0.156 ± 0.0021 | 0.141 ± 0.019 | 0.267 ± 0.046 | 0.195 ± 0.035 | 0.219 ± 0.027 | 0.4285 ± 0.0016 | 0.395 ± 0.0065 | 0.337 ± 0.0056 |
| N=C(N=C(N)N)N1CCOCC1 [Moroxidine hydrochloride] | 0.255 ± 0.02 | 0.288 ± 0.017 | 0.2687 ± 0.0004 | 0.225 ± 0.022 | 0.186 ± 0.013 | 0.152 ± 0.0076 | 0.366 ± 0.025 | 0.404 ± 0.032 | 0.203 ± 0.0065 | 0.245 ± 0.053 | 0.454 ± 0.045 | 0.404 ± 0.011 | 0.355 ± 0.033 |
| CN(C)CCN(Cc1cccs1)c1ccccn1 [Methapyrilene hydrochloride] | 0.216 ± 0.0071 | 0.281 ± 0.012 | 0.252 ± 0.007 | 0.224 ± 0.024 | 0.165 ± 0.0065 | 0.143 ± 0.0051 | 0.257 ± 0.024 | 0.41 ± 0.059 | 0.175 ± 0.0071 | 0.193 ± 0.0062 | 0.644 ± 0.021 | 0.402 ± 0.011 | 0.332 ± 0.011 |
| CO[C@@]1(NC(=O)C2SC(=C(C(N)=O)C(=O)O)S2)C(=O)N2C(C(=O)O)=C(CSc3nnnn3C)CS[C@@H]21 (stereo partly drawn) [Cefotetan] | 0.03883 ± 0.00012 | 0.0383 ± 0.0011 | 0.04147 ± 0.00015 | 0.03763 ± 0.00032 | 0.0413 ± 0.00026 | 0.03917 ± 5.8e-05 | 0.0535 ± 0.0059 | 0.048 ± 0.0045 | 0.0527 ± 0.0035 | 0.0511 ± 0.01 | 0.0443 ± 0.00044 | 0.0461 ± 0.00061 | 0.0531 ± 0.0051 |
| CC[N+](CC)(CC)CCOc1cccc(OCC[N+](CC)(CC)CC)c1OCC[N+](CC)(CC)CC [Gallamine triethiodide] | 0.245 ± 0.011 | 0.308 ± 0.014 | 0.2806 ± 0.0014 | 0.233 ± 0.017 | 0.191 ± 0.0068 | 0.1674 ± 0.00091 | 0.233 ± 0.013 | 0.368 ± 0.033 | 0.19 ± 0.011 | 0.251 ± 0.037 | 0.475 ± 0.062 | 0.4196 ± 0.0011 | 0.372 ± 0.017 |
| CC(CN(C)C)CN1c2ccccc2Sc2ccccc21 (stereo not drawn) [Trimeprazine tartrate] | 0.184 ± 0.019 | 0.221 ± 0.019 | 0.255 ± 0.0092 | 0.189 ± 0.012 | 0.129 ± 0.0014 | 0.168 ± 0.0079 | 0.175 ± 0.028 | 0.323 ± 0.07 | 0.192 ± 0.0094 | 0.231 ± 0.019 | 0.526 ± 0.013 | 0.392 ± 0.0092 | 0.298 ± 0.018 |
| Cc1cc2c(cc1S(N)(=O)=O)S(=O)(=O)CCC2 [Meticrane] | 0.252 ± 0.0068 | 0.292 ± 0.011 | 0.259 ± 0.012 | 0.234 ± 0.034 | 0.172 ± 0.013 | 0.142 ± 0.0066 | 0.389 ± 0.044 | 0.425 ± 0.049 | 0.186 ± 0.0019 | 0.281 ± 0.079 | 0.423 ± 0.008 | 0.408 ± 0.0074 | 0.254 ± 0.17 |
| C[C@H](CCC(=O)O)[C@H]1CC[C@H]2[C@@H]3C(=O)C[C@@H]4CC(=O)CC[C@]4(C)[C@H]3CC(=O)[C@]12C [Dehydrocholic acid] | 0.252 ± 0.0042 | 0.252 ± 0.062 | 0.25 ± 0.012 | 0.186 ± 0.022 | 0.183 ± 0.0057 | 0.138 ± 0.0079 | 0.329 ± 0.068 | 0.33 ± 0.07 | 0.196 ± 0.0059 | 0.236 ± 0.04 | 0.569 ± 0.034 | 0.406 ± 0.0045 | 0.3 ± 0.0058 |
| COc1ccccc1OCC(O)COC(N)=O (stereo not drawn) [Methocarbamol] | 0.2535 ± 0.00091 | 0.282 ± 0.0088 | 0.275 ± 0.012 | 0.218 ± 0.018 | 0.187 ± 0.0043 | 0.141 ± 0.006 | 0.292 ± 0.018 | 0.397 ± 0.058 | 0.178 ± 0.012 | 0.183 ± 0.018 | 0.509 ± 0.11 | 0.412 ± 0.0098 | 0.347 ± 0.0072 |
| CCCCC(CC)CN1CN(CC(CC)CCCC)CC(C)(N)C1 (stereo not drawn) [Hexetidine] | 0.219 ± 0.015 | 0.259 ± 0.0085 | 0.309 ± 0.0098 | 0.228 ± 0.039 | 0.161 ± 0.014 | 0.187 ± 0.0073 | 0.309 ± 0.022 | 0.373 ± 0.059 | 0.218 ± 0.018 | 0.225 ± 0.033 | 0.0454 ± 0.00058 | 0.173 ± 0.21 | 0.0486 ± 0.0013 |
| Cc1ccc(NC(=O)c2ccc(CN3CCN(C)CC3)cc2)cc1Nc1nccc(-c2cccnc2)n1 [Imatinib] | 0.171 ± 0.0085 | 0.23 ± 0.0032 | 0.241 ± 0.00089 | 0.141 ± 0.009 | 0.119 ± 0.0081 | 0.161 ± 0.0024 | 0.185 ± 0.02 | 0.334 ± 0.063 | 0.185 ± 0.011 | 0.217 ± 0.02 | 0.455 ± 0.046 | 0.4192 ± 0.0028 | 0.241 ± 0.018 |
| NC(=O)c1cc[n+](CC2=C(C(=O)[O-])N3C(=O)[C@@H](NC(=O)[C@@H](c4ccccc4)S(=O)(=O)O)[C@H]3SC2)cc1 [Cefsulodin sodium salt] | 0.257 ± 0.0041 | 0.309 ± 0.014 | 0.235 ± 0.007 | 0.228 ± 0.006 | 0.2032 ± 0.0015 | 0.145 ± 0.0069 | 0.33 ± 0.084 | 0.423 ± 0.028 | 0.211 ± 0.013 | 0.245 ± 0.015 | 0.636 ± 0.015 | 0.366 ± 0.012 | 0.356 ± 0.014 |
